Pf apPOL inh – Pf-apPOL inhibitors, biochemical, fluorescence; Recombinant Pf-apPOL, molecular beacon fluorescence, 1.5 h; inhibition, % at 10 µM; 0.25% of 210,000 active
mHTT CaM bind – mutant huntingtin-calmodulin interaction inhibitors – biochemical, AlphaScreen, primary screen; P42858; AlphaScreen His-mHTT/GST-CaM binding, luminescence; inhibition, % at 15 µM; 3.6% of 190,000 active;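 note: 0% = both proteins with DMSO and 100% = one protein alone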
An asterisk follows results filed as active. Only some compounds are listed: those with a hit (about 3.5% of all), similar ones and a draw of the others. Cut-off read from the data, not from the text of the source: active = inhibition above about 50%; inactive = the rest.

SMILES	Pf apPOL inh	mHTT CaM bind
O=C(CSc1nc2ccccc2o1)Nc1ncc(Br)cc1Br	-2	6
Cc1ccc2oc(-c3cc(NC(=O)c4ccccc4C)ccc3O)nc2c1	-2	2
O=C(c1ccccc1-c1ocnc1C(=O)N1CCCCC1)N1CCCCCC1	-5	-1
O=C(Nc1ccc(F)c(F)c1)C(NS(=O)(=O)c1cccs1)c1ccccc1 (centres undefined)	-1	-2
Cc1[nH]c2ccccc2c1SCCNC(=O)c1c(F)cccc1F	-8	12
O=C1N(CC[C@@H](O)c2ccccc2)CCC12CCC(c1ccccc1)CC2 (some centres undefined)	-10	-3
O=c1/c(=C/C=C/c2ccccc2)sc2nc(-c3cccs3)nn12	0	52*
CC(C)Oc1cccc(C(=O)Nc2ccc(N3CCCC3)cc2)c1	-7	99*
Cc1c(Cc2ccccc2)sc(NC(=O)Nc2ccccc2)c1C(N)=O	-6	17
O=C(O)c1ccc(N2N=C(/C=C/c3ccccc3)CC2c2ccccc2)cc1 (centres undefined)	1	-26
CCOc1ccccc1CN1CCc2nc(Nc3cc(OC)ccc3OC)ncc2C1	-4	63*
O=C(O)c1cc(Br)cc2c1NC(c1ccc(F)cc1)C1CC=CC21 (centres undefined)	8	95*
COc1ccc(Oc2cncnc2-c2ccc(OCc3ccccc3)cc2O)cc1	4	0
COc1ccc(C2/C=C\CN(C(=O)Oc3ccc(C(F)(F)F)cc3)CC(=O)N2Cc2ccc(F)cc2)cc1 (centres undefined)	-1	79*
CCOc1cc(Nc2ccc(NC(=O)c3ccco3)cc2)nc(C)n1	-10	4
Cc1ccc(C(NC(N)=O)c2cccc(F)c2)cc1 (centres undefined)	4	-10
OC(CN1CCN(C/C=C/c2ccccc2)CC1)Cn1c2ccccc2c2ccccc21 (centres undefined)	2	100*
COc1ccc(N=C2C(=O)N3c4c(cc(C)cc42)C(C)=CC3(C)C)cc1	2	72*
O=C(Nc1ccc([N+](=O)[O-])cc1Br)c1sc2ccccc2c1Cl	2	4
CCCc1ccc(OCC(O)CN2CCN(c3ccc(OC)cc3)CC2)cc1 (centres undefined)	1	61*
COc1cc(C(=O)Nc2ccc(-c3nc4cc(Cl)ccc4o3)cc2)cc(OC)c1OC	-2	-2
Cc1ccccc1CC(=O)N1CCC2(CC1)NC(=O)c1ccc(Cl)cc1N2	1	4
O=C(Nc1cccc(Cl)c1)c1ccc(F)c(S(=O)(=O)NCc2cccs2)c1	-6	8
O=C1OCCN1C(=O)[C@H]1[C@H](c2ccc(F)cc2)C(c2ccc(F)cc2)=NN1c1ccccc1	1	24
CCCCCC(=O)N1C[C@@H](O)[C@H](n2cc(C3CC3)nn2)C[C@@H]1c1ccc(OC)cc1	-3	26
SMILES	Pf apPOL inh	mHTT CaM bind
CC(=O)Nc1cccc(N2CC(C(=O)Nc3cc(C)ccc3C)CC2=O)c1 (centres undefined)	-3	2
O=C(Nc1ccc2nc(-c3ccco3)c(-c3ccco3)nc2c1)NC1CC1	-2	99*
Cc1noc(-c2nn(C)c3c2CN(C(=O)c2ccsc2)CC3)n1	-2	-1
CCc1ccccc1NC(=O)N1CCCC1c1nc(-c2ccc(F)cc2F)no1 (centres undefined)	-4	-4
COc1cc(C2C(C#N)=C(N)N(c3ccccc3)C3=C2C(=O)CC(C)(C)C3)cc(OC)c1OC (centres undefined)	1	6
COc1ccc(Br)cc1/C=C/c1ccc2cccc(O)c2n1	-5	45
Cc1cccc(CNC(=O)c2nn(C)c3c2CN(C(=O)Cc2cccs2)CC3)c1	-10	69*
Cn1nc(C(=O)NCc2ccc3c(c2)OCO3)c2c1CCN(C(=O)c1ccco1)C2	-8	-4
Nc1nc(NC(=O)C(Cl)(Cl)Cl)nn1-c1ccccc1	2	85*
CC(C)c1ccc(S(=O)(=O)N=C2C=C(Br)C(=O)c3ccccc32)cc1	-3	40
CC1CCN(C(=O)c2csc(COc3ccccc3F)n2)CC1	0	-8
Cc1ccc(N2CCN(C(=O)c3sc(Nc4ccc(F)cn4)nc3C)CC2)cc1	-6	78*
O=C(c1ccc[nH]c1=O)N1CCC2(CC1)NC(=O)N(Cc1ccccc1Cl)C2=O	-3	3
Oc1ccc(Cl)cc1C1=NNC(c2ccc(Br)cc2)C1 (centres undefined)	-1	75*
Cc1noc(C2CN(C(=O)Nc3ccccc3F)CC23CCOCC3)n1 (centres undefined)	-4	0
C[n+]1ccc(/C=C/c2ccc3c(c2)OCO3)c2ccccc21	-13	8

Assay outcomes as filed in PubChem BioAssay.
